# This is a sample that favours compounds with a hit; in the whole collection about 1.8% have one here.
# GCN5L2 inh – GCN5L2 (KAT2A) acetyltransferase inhibition. Q92830. GCN5L2 HAT assay, ThioGlo1 CoA-SH fluorescence. Potency, µM (series often up to 58.9 µM), for inactives: at the top dose activity change, negative = inhibition, most hits filed as inhibitors. actives 0.21% (n = 390,000). AID 504327; also: potency is read from the fitted curve at half-maximal effect; % is scaled to controls: 0 for no effect and ±100 for the full control effect
#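 Enzyme at 20nM final was mixed with library compounds for 15 min at room temperature. Peptide H3(1-25) at 75uM, acetyl-CoA at 70uM and ThioGlo1 at 50uM were then added. Plates were read immediately and after 20 min (Ex340nm/Em540nm).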
# TrxR1 substrate – rat thioredoxin reductase 1 substrate activity; Potency, µM (series often up to 114 µM), for inactives: top-dose activity change, negative = substrate turnover; purified TrxR1 substrate turnover, NADPH consumption readout; AID 588456; actives 0.01% (n = 390,000); O89049; also: potency is read from the fitted curve at half-maximal effect; % is scaled to controls: 0 for no effect and ±100 for the full control effect; nearly all actives have a fitted effect of over 50% in size
#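 Rat TrxR1, dispensed at 90 nM, was prereduced with 400 uM NADPH (final) for 5 min at ~22 deg C, then incubated with compound 15 min before 400 uM selenite. A first-read NADPH fluorescence drop versus no-compound background flagged substrates.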
# TrxR1 inh-1 – blocks rat thioredoxin reductase 1; O89049; actives 1% (n = 390,000); AID 588453; Potency, µM (highest dose often 114 µM), for the others: top-dose activity change, negative = inhibition, usual class: inhibitors; recombinant rTrxR1, NADPH fluorescence consumption, selenite substrate; also: potency is read from the fitted curve at half-maximal effect; % is scaled to controls: 0 for no effect and ±100 for the full control effect; nearly all actives have a fitted effect of over 65% in size
#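 Rat TrxR1 (90 nM in the dispensed reagent) was pre-reduced with 400 uM NADPH for 5 min at room temperature, then incubated with compound for 15 min. After 400 uM selenite was added, NADPH fluorescence (Ex 340/Em 450 nm) was followed for 8 min.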
# VDR inh – inhibitors of human vitamin D receptor. P11473. VDR-SRC2-3 peptide fluorescence polarization, 2 h. Potency, µM, inactives show max response, negative = inhibition, actives largely listed as inhibitors. actives 0.93% (n = 400,000). AID 504847; also: potency is read from the fitted curve at half-maximal effect; % is scaled to controls: 0 for no effect and ±100 for the full control effect
# Target sequence (P11473 whole entry, looked up): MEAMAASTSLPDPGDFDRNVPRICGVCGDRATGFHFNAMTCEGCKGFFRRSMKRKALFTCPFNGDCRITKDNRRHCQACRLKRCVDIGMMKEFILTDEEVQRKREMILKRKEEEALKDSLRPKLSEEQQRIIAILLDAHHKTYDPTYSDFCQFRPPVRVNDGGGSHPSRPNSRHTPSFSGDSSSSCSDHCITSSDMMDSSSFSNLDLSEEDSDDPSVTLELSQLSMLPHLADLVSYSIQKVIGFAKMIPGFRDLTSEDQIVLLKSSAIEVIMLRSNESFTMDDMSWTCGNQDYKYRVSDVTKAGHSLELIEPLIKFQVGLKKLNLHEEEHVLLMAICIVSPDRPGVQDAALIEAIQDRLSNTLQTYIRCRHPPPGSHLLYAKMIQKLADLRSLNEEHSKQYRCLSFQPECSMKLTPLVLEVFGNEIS
#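 Fluorescence polarization assay of small-molecule disruption of VDR binding to coregulator peptide SRC2-3. Compounds and controls pin-transferred, then read after 2 h incubation at ambient room temperature.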
# TRb SRC2 Alpha – confirmation of human TRb-SRC2 interaction inhibitors. shares compounds with TrxR1 inh-1. AlphaScreen TRb LBD-SRC2 peptide binding, luminescence. Potency, µM. actives 50% (n = 30); calls by dose curve
# HepG2 tox – reduces HepG2 viability in TRb-SRC2 counter-screen; shares compounds with TrxR1 inh-1; HepG2 viability, ATP luminescence (CellTiter-Glo), 72 h; Potency, µM; actives 50% (n = 40); AID 2447; calls by dose curve
# AR-SRC2 inh – disrupts human androgen receptor binding to SRC2 peptide; AR-LBD Tx-SRC2-3 fluorescence polarization, 3 h; 25 tested, under 10 active; shares compounds with TrxR1 inh-1; calls only; AID 2448; call rule not given here
# PPARg-DRIP2 inh – PPARg-DRIP2 (human) interaction inhibition, selectivity | shares compounds with TrxR1 inh-1 | PPARg LBD / Texas Red DRIP-2 peptide, fluorescence polarization, 3 h | Potency, µM | 25 tested, under 10 active; calls by dose curve
# VDR SRC2 FP – VDR-SRC2 (human) interaction inhibition, selectivity; 25 tested, under 10 active; Potency, µM; shares compounds with TrxR1 inh-1; VDR LBD/SRC2-3 peptide, fluorescence polarization, 3 h; calls by dose curve
# TRb SRC2 FluoFP – disrupts human TRb binding to fluorescein-SRC2 peptide. shares compounds with TrxR1 inh-1. 20 tested, under 10 active. TRb LBD / fluorescein-SRC2 peptide, fluorescence polarization. Potency, µM; call rule not given here
# GR counterassay – glutathione reductase inhibition, TrxR1 selectivity check; shares compounds with TrxR1 inh-1; purified GR, DTNB reduction absorbance 405 nm kinetic; activity change, negative = inhibition, % at 57.1 µM; 55 tested, under 10 active
# TrxR1 inh-2 – blocks rat thioredoxin reductase 1 in hit validation; shares compounds with TrxR1 inh-1; recombinant TrxR1, NADPH fluorescence consumption, selenite substrate; Potency, µM, most hits filed as inhibitors; actives 50% (n = 55)
# TrxR1 insulin MOA – inhibits TrxR1-driven insulin reduction; AID 652037; actives 20% (n = 55); Potency, µM; TrxR1 Trx-coupled insulin reduction, NADPH absorbance 340 nm; shares compounds with TrxR1 inh-1;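 active = compounds with a measured potency under 100 micromolar; inconclusive = filed, but no rule given; inactive = potency at or above that, or unmeasurable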
# TrxR1 inh-3 – inhibitors of rat thioredoxin reductase 1, DTNB reduction | shares compounds with TrxR1 inh-1 | purified TrxR1, DTNB reduction, A412 | Potency, µM | actives 90% (n = 55) | AID 652256;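 active = a half-inhibiting concentration could be measured and was below 100 µM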
# The depositor's hits bear a star; i = inactive; ? = inconclusive; . = not tested or not shown; ! = a repeat was not active; [ ] = remark or other dose. Unless noted, calls follow the shape of the dose curve; as a rule, active = well fitted curve in the direction sought with a large enough effect; inconclusive = small, poorly fitted or top-dose-only effect, or another doubt; inactive = no such curve, though single readings can be large; an effect the other way counts as inactive or inconclusive.
SMILES,GCN5L2 inh,TrxR1 substrate,TrxR1 inh-1,VDR inh,GR counterassay,TrxR1 inh-2,TrxR1 insulin MOA,TrxR1 inh-3,others
CS(=O)(=O)c1ccc(C(=O)OC(C(=O)NC2C3CC4CC(C3)CC2C4)c2ccccc2)cc1[N+](=O)[O-] (configuration not stated),.,.,.,.,.,.,.,.,HepG2 tox=10µM*
Cc1cnnc2ccccc12,.,4%,0%,.,.,.,.,.,
Nc1nc(SCC(=O)c2ccc(F)cc2)n[nH]1,1%,-1%[57.1 µM],-3%[57.1 µM],-2%,.,.,.,.,
Cc1cccc(NC(=O)Cn2c(=O)oc3cc(S(=O)(=O)NCc4ccccc4)ccc32)c1,-7%,0%,8%,3%,.,.,.,.,
Cc1ccc(/C=C2/SC(=S)N(C3CCCCC3)C2=O)o1,-5%,-6%,-11%,-7%,.,.,.,.,
CS(=O)(=O)c1ccc(C(=O)NCC(=O)NC2C3CC4CC(C3)CC2C4)cc1[N+](=O)[O-] (configuration not stated),.,.,.,.,.,.,.,.,TRb SRC2 Alpha=3.8µM*;HepG2 tox=22µM*;AR-SRC2 inh=i;PPARg-DRIP2 inh=i;VDR SRC2 FP=i
CCC1=NN2C(=N)/C(=C/c3ccc(OS(=O)(=O)c4ccccc4)cc3)C(=O)N=C2S1,-28%,-9%,-8%,?,.,.,.,.,
Cc1ccc2[nH]c(=O)c(CN(CCCN3CCOCC3)Cc3nnnn3C3CCCC3)cc2c1,1%,9%,20µM*,14%,?,?,3µM*,5.4µM*,
Cc1ccc(Nc2c(-c3ccc(C)o3)nc3cnccn23)cc1,-5%,13%[57.1 µM],4µM*,71µM*,-12,?,i,2µM*,
Cn1c(=O)n(-c2ccc(C(C)(C)C#N)cc2)c2c3cc(-c4cnc5ccccc5c4)ccc3ncc21,.,10%[229 µM],-7%[229 µM],.,.,.,.,.,
CC(C)CN(Cc1c(O)ccc2ccccc12)CC(C)C,-8%,26%,-42%,-22%,.,.,.,.,
CC(=O)Nc1sc(NC(=O)c2ccccc2)nc1-c1cccs1,-5%,9%,11%,-10%,.,.,.,.,
Cc1ccc(CNC(=O)c2cn(C)c(=O)c3c2c2ccccc2n3C)o1,-9%,10%,16µM*,-9%,-15,?,i,1.5µM*,
O=C(COC(=O)c1ccc2ncsc2c1)NC(=O)C1CCCCC1,.,-1%,7%,-8%,.,.,.,.,TRb SRC2 Alpha=i;HepG2 tox=20µM*;TRb SRC2 FluoFP=i
CS(=O)(=O)c1ccc(C(=O)OCC(=O)N2CC(=O)Nc3ccccc32)cc1[N+](=O)[O-],.,0%,2.8µM*,?,.,.,.,.,TRb SRC2 Alpha=10µM*;HepG2 tox=16µM*;AR-SRC2 inh=i;PPARg-DRIP2 inh=15µM*;VDR SRC2 FP=64µM*;TRb SRC2 FluoFP=2.8µM*
